Here are results for 28 compounds from PubChem BioAssay (Tox21).

Assay [1] deals with Progesterone receptor (Homo sapiens) (UniProt P06401). Briefly: qHTS assay to identify small molecule agonists of the progesterone receptor (PR) signaling pathway (AID 1346784; calls by dose curve; note: nearly all actives have a fitted effect of over 30% in size). The method, boiled down: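 Using charcoal-stripped serum (2%) to limit endogenous steroids, PR-UAS-bla HEK 293T cells received compounds for 16 hr at 37C after 6 hr plating; beta-lactamase FRET fluorescence was recorded following 2 hr substrate loading at room temperature.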
Sequence of Progesterone receptor (Homo sapiens) (P06401 whole entry, looked up): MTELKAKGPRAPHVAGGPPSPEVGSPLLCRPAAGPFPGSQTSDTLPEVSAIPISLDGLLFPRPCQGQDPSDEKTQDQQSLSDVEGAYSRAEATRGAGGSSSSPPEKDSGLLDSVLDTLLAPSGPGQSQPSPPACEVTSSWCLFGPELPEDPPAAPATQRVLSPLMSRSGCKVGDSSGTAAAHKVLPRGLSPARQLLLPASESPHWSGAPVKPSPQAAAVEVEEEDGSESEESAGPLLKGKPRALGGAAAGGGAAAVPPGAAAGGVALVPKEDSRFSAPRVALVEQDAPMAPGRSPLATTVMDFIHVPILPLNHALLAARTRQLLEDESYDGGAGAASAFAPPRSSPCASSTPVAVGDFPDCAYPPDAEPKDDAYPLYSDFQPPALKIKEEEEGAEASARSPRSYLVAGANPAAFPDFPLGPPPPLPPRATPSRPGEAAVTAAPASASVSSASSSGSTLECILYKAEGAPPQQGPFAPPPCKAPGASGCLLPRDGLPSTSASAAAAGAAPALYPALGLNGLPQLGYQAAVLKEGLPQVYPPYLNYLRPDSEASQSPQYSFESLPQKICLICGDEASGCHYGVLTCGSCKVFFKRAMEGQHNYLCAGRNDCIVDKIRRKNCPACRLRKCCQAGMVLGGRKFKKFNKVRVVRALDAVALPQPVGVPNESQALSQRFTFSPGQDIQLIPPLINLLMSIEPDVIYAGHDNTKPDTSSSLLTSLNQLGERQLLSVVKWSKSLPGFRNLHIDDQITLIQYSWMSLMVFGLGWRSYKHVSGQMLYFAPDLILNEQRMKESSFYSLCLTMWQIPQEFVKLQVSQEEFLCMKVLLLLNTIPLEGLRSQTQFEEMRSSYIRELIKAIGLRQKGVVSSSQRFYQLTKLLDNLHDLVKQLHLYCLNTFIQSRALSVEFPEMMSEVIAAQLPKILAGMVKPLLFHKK
In general terms: Quantitative high-throughput screening tests each substance at several concentrations.

Assay [2] shares this target. Kind of assay: qHTS assay to identify small molecule antagonists of the progesterone receptor (PR) signaling pathway (AID 1346795; active = well fitted inhibition curve with a large enough effect in the signal ratio in the repeat runs, not every such curve was filed as active; the % refers to the signal ratio; note: potency is the fitted concentration of half-maximal effect). The method, boiled down: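 Inhibition of R5020-induced (1 nM final) beta-lactamase reporter signal in PR-UAS-bla HEK293T cells was scored by FRET fluorescence after overnight (16 hr) compound treatment.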
A short description of assay [3]: qHTS assay to identify small molecule antagonists of the progesterone receptor (PR) signaling pathway - cell viability counter screen (AID 1346798). For activity change, negative = cytotoxicity: series mostly up to about 92 µM. Note: nearly all actives have a fitted effect of over 50% in size. Note: potency is the fitted concentration of half-maximal effect. Summed up:
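ATP content as viability readout: CellTiter-Glo luminescence, 30 min room temperature, in PR-UAS-bla HEK293T cells after 16 hr compound/R5020 treatment at 37C and 5% CO2.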

Assay [4] in a line: qHTS assay to identify small molecule agonists of the progesterone receptor (PR) signaling pathway - cell viability counter screen (AID 1346799; calls by dose curve; note: nearly all actives have a fitted effect of over 45% in size). The method, boiled down:
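Cytotoxicity in PR-bla HEK293T cells: 16 h compound, 37C; CellTiter-Glo added post-FRET read; luminescence after 30 min RT.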

The nature of assay [5]: qHTS assay to identify small molecule agonists of the TGF-beta/Smad signaling pathway - cell viability counter screen (AID 1346829). Note: top concentration of the series differs between compounds; nearly all actives have a fitted effect of over 45% in size. Summed up: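 HEK 293T SBE-bla line, 5 hr compound exposure at 37 C, multiplexed CellTiter-Glo viability read by luminescence.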
Assay [6] is described as follows: qHTS assay to identify small molecule agonists of the TGF-beta/Smad signaling pathway (AID 1346859; active = well fitted activation curve with a large enough effect in the signal ratio in the repeat runs, not every such curve was filed as active; the % refers to the signal ratio; note: series mostly up to about 77 µM). Summed up:
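Stable Smad binding element-beta-lactamase HEK 293T cells; 5 hr compound exposure at 37 C under 5% CO2; 2 hr room-temperature substrate step; fluorescence excited at 405 nm, collected at 460 nm and 530 nm.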

The target in assay [7] is Thyrotropin-releasing hormone receptor (Homo sapiens) (UniProt P34981). Kind of assay: qHTS assay to identify small molecule antagonists of the thyrotropin-releasing hormone receptor (TRHR) signaling pathway (AID 1346877; active = well fitted inhibition curve with a large enough effect in the repeat runs, not every such curve was filed as active; note: series mostly up to about 51 µM). Summed up: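 Antagonism is measured as suppression of the calcium response to 1 nM TRH in TRHR-HEK293 cells that have been dye-loaded for 2 h at 37 °C after overnight plating. Each compound is tested at 15 concentrations in triplicate.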
Sequence of Thyrotropin-releasing hormone receptor (Homo sapiens) (P34981 whole entry, looked up): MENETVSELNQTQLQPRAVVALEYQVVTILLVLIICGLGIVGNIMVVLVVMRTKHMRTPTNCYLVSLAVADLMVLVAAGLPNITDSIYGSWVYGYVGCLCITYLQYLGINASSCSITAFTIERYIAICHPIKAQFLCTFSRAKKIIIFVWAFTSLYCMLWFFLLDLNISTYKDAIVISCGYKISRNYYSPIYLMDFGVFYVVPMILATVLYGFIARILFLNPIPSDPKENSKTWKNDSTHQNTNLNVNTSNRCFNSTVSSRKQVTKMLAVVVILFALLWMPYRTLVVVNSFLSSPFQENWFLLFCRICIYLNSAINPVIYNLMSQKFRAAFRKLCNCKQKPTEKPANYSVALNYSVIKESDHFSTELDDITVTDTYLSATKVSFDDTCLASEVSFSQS

Assay [8] shares this target. Briefly: qHTS assay to identify small molecule agonists of the thyrotropin-releasing hormone receptor (TRHR) signaling pathway (AID 1346891; calls by dose curve;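 note: HEK293 cells expressing TRHR with calcium dye readout; series mostly up to about 58 µM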). Summed up:
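In 1536-format, 1500 TRHR-Hek293 cells per well grew 18 h, took up calcium dye for 2 h at 37 °C, received compound, and were read kinetically; 15-point titrations, triplicates.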

Assay [9] is described as follows: Human pregnane X receptor (PXR) small molecule agonists, qHTS cell viability counter screen (AID 1346977). Note: nearly all actives have a fitted effect of over 50% in size. Note: potency is the fitted concentration of half-maximal effect. Summed up:
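Readout is CellTiter-Fluor fluorescence from PXR-Luc HepG2 cells. Plated cells rested 5hr, then were treated with compounds for 24hr at 37C and 5% CO2, with reagent present during the last hour.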

Assay [10] is described as follows: qHTS assay to identify small molecule antagonists of the TGF-beta/Smad signaling pathway - cell viability counter screen (AID 1346824). Note: nearly all actives have a fitted effect of over 50% in size. Note: potency is the fitted concentration of half-maximal effect. Summed up: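 SBE-bla HEK 293T cells, incubated overnight, then compound plus 0.25 ng/mL TGF-beta1 (stock added) for 5 hr at 37 C. Viability was read in the same wells by CellTiter-Glo luminescence after 30 min at room temperature.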

Values joined by “and” are separate entries in the source; they are usually repeats but may differ in a detail not shown here. Identical values can stand only once. A number with no mark means an inactive call. Inconclusive results are not listed. Active and inactive are the calls of the source. Unless noted, calls come from the whole dose curve; as a rule, active = well fitted curve in the direction sought with a large enough effect in the repeat runs; inconclusive = weak or mixed curves; inactive = no such curve, though single readings can be large; an effect the other way counts as inactive or inconclusive.
% is set by controls: 0 for no effect and ±100 for the full control effect.

Turning to `CC(C)C(Br)C(=O)NC(N)=O` (configuration not stated), the Potency entry in assay [1], in [2], in assay [3], in assay [4], in [5] and in assay [7] was “inactive” throughout. The Potency result in assay [8] and in [9] was “inactive” in each case. The call in assay [6] was inactive.

Take `CCOC(=O)CCN(SN(C)C(=O)Oc1cccc2c1OC(C)(C)C2)C(C)C`: the Potency result in [1], in [2], in [3], in [4], in assay [10] and in assay [5] was “inactive” each time. For the same compound, the Potency result in assay [9] was “inactive”. Also, the compound was classed as inactive in [6].

In the case of `CC(C)N(C(=O)SC/C(Cl)=C/Cl)C(C)C`, the Potency result in [1], in assay [2], in [3], in assay [4], in [10] and in assay [9] was “inactive” in each case. In assay [6], the compound was classed as inactive.

Turning to `O=Cc1ccccc1`, the Potency entry in assay [1], in [2], in [3], in assay [10], in assay [5] and in [7] was “inactive” in each case. Further, the Potency entry in assay [8] and in assay [9] was “inactive” throughout. Further, the compound was classed as inactive in assay [6].

Regarding `CCCCCON=O`, the Potency result in assay [1], in assay [2], in [3], in [10], in [5] and in assay [9] was “inactive” throughout. In addition, the call in assay [6] was inactive.

For the compound `CC(C)NCC(O)c1ccccc1Cl` (configuration not stated), the Potency entry in assay [1], in assay [2], in assay [3], in [10], in assay [5] and in assay [7] was “inactive” each time. Moreover, the Potency result in assay [8] and in assay [9] was “inactive” each time. Also, the compound was called inactive in assay [6].

Regarding `CCOP(=S)(OCC)SC(CCl)N1C(=O)c2ccccc2C1=O` (configuration not stated), the Potency entry in [1], in [3], in assay [5], in assay [7], in [8] and in [9] was “inactive” each time. Further, in [2], the Potency is 27.3 µM (active). Also, the compound was called inactive in assay [6].

Regarding `COC(=O)c1ccccc1S(=O)(=O)NC(=O)Nc1nc(C)nc(OC)n1`, the Potency entry in [1], in [2], in [3], in assay [10], in assay [5] and in assay [7] was “inactive” each time. The Potency result in assay [8] and in [9] was “inactive” throughout. Further, in assay [6], the result was inactive.

As for `CC(Cc1ccc2c(c1)OCO2)NO` (configuration not stated), the Potency result in assay [1], in assay [2], in assay [3], in [10], in assay [5] and in assay [7] was “inactive” in each case. Besides, the Potency entry in assay [8] and in assay [9] was “inactive” each time. Also, the outcome in [6] was inactive.

With `C#CCO`, the Potency result in [1], in [2], in assay [3], in assay [10], in [5] and in [7] was “inactive” throughout. For the same compound, the Potency entry in assay [8] and in assay [9] was “inactive” throughout. The result in assay [6] was inactive.

As for `O=C(N[C@H]1N=C(c2ccccc2F)c2cccc3c2N(CC3)C1=O)c1cc2ccccc2[nH]1`, the Potency entry in assay [1], in [2], in [3], in [10], in [5] and in [7] was “inactive” throughout. Further, the Potency result in [8] and in assay [9] was “inactive” each time. Also, the outcome in [6] was inactive.

On to `CCNS(=O)(=O)C(F)(F)C(F)(F)C(F)(F)C(F)(F)C(F)(F)C(F)(F)C(F)(F)C(F)(F)F`, for which the Potency entry in assay [1], in [10], in assay [5], in assay [7], in [8] and in assay [9] was “inactive” each time. Also, in assay [2], the Potency was 65.7 µM (active). Moreover, the result in [6] was inactive.

Turning to `CNC(=O)Oc1cc(C)cc(C(C)C)c1`, the Potency result in assay [1], in assay [2], in [10], in [5], in [7] and in [8] was “inactive” each time. In addition, the Potency result in assay [9] is “inactive”. In assay [6], the result was inactive.

As for `COc1ccc2c3c1O[C@H]1[C@H](O)CC[C@H]4[C@@H](C2)N(C)CC[C@@]341`, the Potency result in assay [1], in assay [2], in [10], in [5], in assay [7] and in assay [8] was “inactive” each time. In assay [9], the Potency entry is “inactive”. In addition, the compound was called inactive in assay [6].

Regarding `CN(C)C(=S)SSC(=S)N(C)C`, the Potency result in assay [1] was “inactive”. The Potency was 0.135 µM (active) in assay [2]; 170 nM (active) and 386 nM (active) and 266 nM (active) in assay [3]; 19.2 µM (active) and 43.6 µM (active) and 26.8 µM (active) in assay [10]; 447 nM (active) and 486 nM (active) and 422 nM (active) in assay [9]. In addition, the compound was classed as inactive in assay [6].

In the case of `[Cl-].[Cl-].[Sn+2]`, the Potency entry in assay [1], in assay [2], in assay [3], in assay [10], in assay [5] and in assay [9] was “inactive” in each case. Besides, the result in [6] was inactive.

As to `CNC(=O)CSP(=O)(OC)OC`, the Potency entry in assay [1], in assay [2], in [3], in [5] and in assay [9] was “inactive” throughout. Also, in assay [6], the result was inactive.

With `CC1CN1` (configuration not stated), the Potency entry in assay [1], in assay [2], in assay [3] and in assay [9] was “inactive” each time. Further, the compound was classed as inactive in assay [6].

As for `CCCCC/C=C\C/C=C\C/C=C\C/C=C\CCCC(=O)NCC(=O)O`, the Potency entry in assay [1], in assay [3], in assay [10], in [5] and in assay [9] was “inactive” throughout. The Potency in [2] was 26.6 µM (active). In addition, the compound was called inactive in assay [6].

Take `CC(=O)[O-].CC(=O)[O-].CC(=O)[O-].[Sb+3]`: the activation in assay [1] is 3.93% [at 3.27 µM]; in assay [6], -3.71% [at 2.72 µM]. In assay [2], the activity change, negative = inhibition is -5.92% [at 3.27 µM]. In addition, the activity change, negative = cytotoxicity in assay [3] is 10.2% [at 3.27 µM]; in [9] it was 2.16% [at 3.27 µM]. Further, the viability change, negative = cytotoxic in assay [10] is -1.18% [at 2.72 µM].

As to `CC(Cc1ccc(OCC(=O)O)cc1)NCC(O)c1csc(C(F)(F)F)n1` (configuration not stated), the Potency result in [1], in [2], in assay [3], in [10], in [5] and in assay [7] was “inactive” each time. Moreover, the Potency entry in assay [8] and in assay [9] was “inactive” each time. The compound was classed as inactive in [6].

Turning to `CSC(C)(C)/C=N/O`, the Potency entry in assay [1], in [2], in assay [3], in [10], in assay [5] and in assay [7] was “inactive” each time. The Potency entry in [8] and in [9] was “inactive” throughout. For the same compound, in assay [6], the compound was called inactive.

Take `COP(=S)(NC(C)C)Oc1ccc(C)cc1[N+](=O)[O-]` (configuration not stated): the Potency entry in assay [1], in assay [3], in assay [10], in assay [5], in assay [7] and in assay [8] was “inactive” each time. For the same compound, the Potency result in [9] was “inactive”. Also, in assay [2], the Potency is 7.7 µM (active). Further, the outcome in assay [6] was inactive.

Regarding `COP(=O)(OC)O/C(=C\Cl)c1cc(Cl)c(Cl)cc1Cl`, the Potency result in [1], in assay [3], in assay [10], in assay [5], in assay [7] and in assay [8] was “inactive” each time. Besides, in assay [9], the Potency entry is “inactive”. Also, the Potency in assay [2] is 6.86 µM (active). Also, the compound was classed as inactive in assay [6].

For the compound `Clc1ccc(C(c2ccc(Cl)cc2)C(Cl)Cl)cc1`, the Potency result in assay [1] and in assay [3] was “inactive” in each case. Further, the Potency in assay [2] is 7.82 µM (active). Further, the compound was called inactive in assay [6].

Turning to `c1ccc2nc(N3CCNCC3)ccc2c1`, the Potency entry in assay [1], in assay [2], in assay [10], in [5], in [7] and in [8] was “inactive” throughout. In addition, the Potency entry in [9] is “inactive”. Moreover, the compound was classed as inactive in assay [6].

Take `O=C(NC(=O)c1c(F)cccc1F)Nc1ccc(Oc2ccc(C(F)(F)F)cc2Cl)cc1F`: the Potency result in [1], in [2], in [3], in [5], in [7] and in [8] was “inactive” in each case. The Potency entry in [9] was “inactive”. Also, in [6], the compound was called inactive.

In the case of `CN1C2CCC(C)(C)C1CC(OC(=O)C(O)(c1cccs1)c1cccs1)C2` (configuration not stated), the Potency entry in assay [1], in assay [2], in [3], in assay [5], in assay [7] and in [8] was “inactive” in each case. Moreover, in [6], the compound was called inactive.
